In PubChem BioAssay (Tox21):
A number with no mark means an inactive call. Results filed as inconclusive are left out. Where a call stands in place of a potency, no number is given. Active and inactive are the calls of the source. Unless noted, calls come from the whole dose curve; as a rule, active = well fitted curve in the direction sought with a large enough effect in the repeat runs; inconclusive = weak or mixed curves; inactive = no such curve, though single readings can be large; an effect the other way counts as inactive or inconclusive.

Key:
[1] = qHTS assay for small molecule agonists of the p53 signaling pathway (AID 651631; calls by dose curve; note: nearly all actives have a fitted effect of over 15% in size; note: potency is the fitted concentration of half-maximal effect)
Method in brief: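 HCT-116 cells carrying a stable p53 response element–beta-lactamase reporter were plated, rested 5 h at 37 °C, then exposed to compound in DMSO for 16 h at 37 °C; reporter activity was read as FRET substrate fluorescence after 2 h at room temperature.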

[2] = qHTS assay for small molecules that induce genotoxicity in human embryonic kidney cells expressing luciferase-tagged ATAD5 (AID 651632); note: nearly all actives have a fitted effect of over 15% in size; note: potency is the fitted concentration of half-maximal effect
Method in brief: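 ATAD5-luc HEK293T, 2,000 cells/well; cpd or DMSO pin-transferred; 16 hr, 37C/5% CO2; Amplite 30 min RT; luminescence.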

[3] = qHTS assay for small molecule agonists of the p53 signaling pathway - cell viability (AID 651633; calls by dose curve; note: series mostly up to about 83 µM; nearly all actives have a fitted effect of over 30% in size)
Method in brief: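 p53RE-bla cells were treated with compound for 16 hours at 37 C. Cytotoxicity was then measured as CellTiter-Glo luminescence after 30 min at room temperature.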

[4] = qHTS assay for small molecules that induce genotoxicity in human embryonic kidney cells expressing luciferase-tagged ATAD5 - cell viability (AID 651634; calls by dose curve; note: nearly all actives have a fitted effect of over 25% in size)
Method in brief: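 Fluorescence from CellTiter-Fluor, reporting protease activity within live cells, served as the viability read-out. HEK293T cells carrying luciferase-tagged ATAD5 had been treated with compound for 15.5 hr at 37C.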

[5] = qHTS assay for small molecule disruptors of the mitochondrial membrane potential - cell viability (AID 720634; calls by dose curve;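 note: human HepG2 liver cancer cells; series mostly up to about 83 µM; nearly all actives have a fitted effect of over 20% in size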)
Method in brief: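 Cells: HepG2, 2,000/well, attached overnight. Compound 1 hr, 37 C/5% CO2. +m-MPI dye, +CellTiter-Glo 30 min RT. Readout: luminescence (ATP).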

[6] = qHTS assay to test for compound auto fluorescence at 590 nm (red) in HepG2 cells (AID 720674)
Method in brief: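 Fluorescence at 590 nm emission following 540 nm excitation was recorded from HepG2 wells one hour after compound transfer, with DMSO-only wells as vehicle and Rose Bengal sodium equivalency as the scale.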

[7] = qHTS assay to test for compound auto fluorescence at 535 nm (green) in HepG2 cells (AID 720675)
[8] = qHTS assay to test for compound auto fluorescence at 460 nm (blue) in HEK293 cells (AID 720678)
Method in brief: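 Triamterene serves as the blue fluorophore standard. Compound signal at 405/460 nm is read in HEK293 wells (2,000 cells, 10% dialyzed FBS) after overnight treatment at 37C.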

[9] = qHTS assay to test for compound auto fluorescence at 590 nm (red) in HEK293 cells (AID 720679)
Method in brief: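 We plated HEK293 cells in 10% dialyzed FBS medium, let them adhere for 4-5 hr, then added 23 nL compound. Overnight at 37C and 5% CO2 preceded fluorescence measurement at 540/590nm.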

[10] = qHTS assay for small molecule disruptors of the mitochondrial membrane potential (AID 720635)
Method in brief: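 HepG2 cells exposed to compound 1 hr at 37C, then Mito-MPS dye 30 min. Ratio read of aggregate (540/590 nm) versus monomer (490/535 nm) fluorescence.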

With `CC(C)[C@H](N)C(=O)OCCOCn1cnc2c(=O)[nH]c(N)nc21` the Potency [1] was “inactive”, the Potency [2] was “inactive” and the Potency [3] was “inactive”. The Potency [4] was “inactive”, the Potency [5] was “inactive” and the outcome [6] was “inactive”. The outcome [7] was “inactive”, the Potency [8] was “inactive” and the outcome [9] was “inactive”.
For `N#CC1(O)CCCCC1`, the Potency [1] was “inactive”, the Potency [2] was “inactive” and the Potency [3] was “inactive”. For the same compound, the Potency [4] was “inactive”, the Potency [5] was “inactive” and the outcome [6] was “inactive”. The outcome [7] was “inactive”, the Potency [8] was “inactive” and the outcome [9] was “inactive”.
In the case of `OCC(CO)(CO)COCC(CO)(CO)CO`, the Potency [1] is reported as “inactive”, the Potency [2] is reported as “inactive” and the Potency [3] is reported as “inactive”. For the same compound, the Potency [4] was “inactive”, the Potency [5] was “inactive” and the outcome [6] was “inactive”. For the same compound, the outcome [7] was “inactive”, the Potency [8] was “inactive” and the outcome [9] was “inactive”.
In the case of `NC(=O)Nc1nc2ccccc2[nH]1`, the Potency [1] is reported as “inactive”, the Potency [2] is reported as “inactive” and the Potency [3] is reported as “inactive”. For the same compound, the Potency [4] was “inactive”, the Potency [5] was “inactive” and the outcome [6] was “inactive”. For the same compound, the outcome [7] was “inactive”, the Potency [8] was “inactive” and the outcome [9] was “inactive”.
For `N#CCN(CC#N)CCN(CC#N)CC#N`, the Potency [1] was “inactive”, the Potency [2] was “inactive” and the Potency [3] was “inactive”. The Potency [4] was “inactive”, the Potency [5] was “inactive” and the outcome [6] was “inactive”. For the same compound, the outcome [7] was “inactive”, the Potency [8] was “inactive” and the outcome [9] was “inactive”.
With `COC(=O)[C@H]1[C@H]2C[C@@H]3c4[nH]c5cc(OC)ccc5c4CCN3C[C@H]2C[C@@H](OC(=O)COc2ccc(OC)cc2)[C@@H]1OC` the Potency [1] was “inactive”, the Potency [2] was “inactive” and the Potency [3] was “inactive”. For the same compound, the Potency [4] was “inactive”, the Potency [5] was “inactive” and the outcome [6] was “inactive”. For the same compound, the outcome [7] was “inactive”, the Potency [8] was “inactive” and the outcome [9] was “inactive”.
In the case of `Cc1c(C)n(CCN(C)C)c2ccc(C(=O)OCCN(C)C)cc12`, the Potency [1] is reported as 26.6 µM (active), the Potency [2] is reported as “inactive” and the Potency [3] is reported as “inactive”. The Potency [4] was “inactive”, the Potency [5] was “inactive” and the outcome [6] was “inactive”. The outcome [7] was “inactive”, the Potency [8] was “inactive” and the outcome [9] was “inactive”.
In the case of `OCc1ccccn1`, the Potency [1] is reported as “inactive”, the Potency [2] is reported as “inactive” and the Potency [3] is reported as “inactive”. For the same compound, the Potency [4] was “inactive”, the Potency [5] was “inactive” and the outcome [6] was “inactive”. For the same compound, the outcome [7] was “inactive”, the Potency [8] was “inactive” and the outcome [9] was “inactive”.
For `CCOC(=O)Nc1ccc2c(c1)N(C(=O)CCN1CCOCC1)c1ccccc1S2`, the Potency [1] was “inactive”, the Potency [2] was “inactive” and the Potency [3] was “inactive”. The Potency [4] was “inactive”, the Potency [5] was “inactive” and the fluorescence, relative to Rose Bengal [6] was 0.181% [at 18.6 µM]. The fluorescence, % of fluorescein control [7] was 0.0633% [at 18.6 µM], the fluorescence, % of triamterene [8] was -0.0312% [at 18.6 µM] and the fluorescence, % of fluorescent control [9] was 0.108% [at 18.6 µM].
With `NC(=O)CCCCC1CCSS1` (configuration not stated) the Potency [1] was “inactive”, the Potency [2] was “inactive” and the Potency [3] was “inactive”. For the same compound, the Potency [4] was “inactive”, the Potency [5] was “inactive” and the outcome [6] was “inactive”. For the same compound, the outcome [7] was “inactive”, the Potency [8] was “inactive” and the outcome [9] was “inactive”.
In the case of `NCCN1CCNC1=O`, the Potency [1] is reported as “inactive”, the Potency [2] is reported as “inactive” and the Potency [3] is reported as “inactive”. The Potency [4] was “inactive”, the Potency [5] was “inactive” and the outcome [6] was “inactive”. The outcome [7] was “inactive”, the Potency [8] was “inactive” and the outcome [9] was “inactive”.
With `O=C(O)C(O)[C@H](O)[C@@H](O)[C@H](O)[C@H](O)CO` (some centres not stated) the Potency [1] was “inactive”, the Potency [2] was “inactive” and the Potency [3] was “inactive”. The Potency [4] was “inactive”, the outcome [6] was “inactive” and the outcome [7] was “inactive”. For the same compound, the outcome [9] was “inactive”.
With `C=CC(=O)OCCCCCC` the Potency [1] was “inactive”, the Potency [2] was “inactive” and the Potency [3] was “inactive”. The Potency [4] was “inactive”, the Potency [5] was “inactive” and the outcome [6] was “inactive”. For the same compound, the outcome [7] was “inactive” and the outcome [9] was “inactive”.
With `C#CC(O)CCCCC` (configuration not stated) the Potency [1] was “inactive”, the Potency [2] was “inactive” and the Potency [3] was “inactive”. For the same compound, the Potency [4] was “inactive”, the Potency [5] was “inactive” and the outcome [6] was “inactive”. For the same compound, the outcome [7] was “inactive” and the outcome [9] was “inactive”.
With `Cc1ccc(Nc2ccc(O)c3c2C(=O)c2ccccc2C3=O)cc1` the Potency [1] was “inactive”, the Potency [2] was “inactive” and the Potency [3] was “inactive”. The Potency [4] was “inactive”, the outcome [6] was “inactive” and the outcome [7] was “inactive”. For the same compound, the Potency [8] was “inactive” and the outcome [9] was “inactive”.
For `CCCCC=O`, the Potency [2] was “inactive”, the Potency [3] was “inactive” and the Potency [4] was “inactive”. For the same compound, the Potency [5] was “inactive”, the Potency [10] was “inactive” and the outcome [6] was “inactive”. For the same compound, the outcome [7] was “inactive”, the Potency [8] was “inactive” and the outcome [9] was “inactive”.
For `CO`, the Potency [1] was “inactive”, the Potency [3] was “inactive” and the Potency [4] was “inactive”. For the same compound, the outcome [6] was “inactive”, the outcome [7] was “inactive” and the Potency [8] was “inactive”. The outcome [9] was “inactive”.
For `Cc1ccccc1C(=O)O`, the Potency [1] was “inactive”, the Potency [3] was “inactive” and the Potency [4] was “inactive”. For the same compound, the Potency [5] was “inactive”, the Potency [10] was “inactive” and the outcome [6] was “inactive”. For the same compound, the outcome [7] was “inactive”, the Potency [8] was “inactive” and the outcome [9] was “inactive”.
For `COc1cc(C)cc(O)c1`, the Potency [2] was “inactive”, the Potency [3] was “inactive” and the Potency [4] was “inactive”. For the same compound, the Potency [5] was “inactive”, the Potency [10] was “inactive” and the outcome [6] was “inactive”. For the same compound, the outcome [7] was “inactive”, the Potency [8] was “inactive” and the outcome [9] was “inactive”.
In the case of `Cc1nc(-c2ccc(OCC(C)C)c(C#N)c2)sc1C(=O)O`, the Potency [1] is reported as “inactive”, the Potency [2] is reported as 0.15 µM (active) and the Potency [3] is reported as “inactive”. The Potency [4] was “inactive”, the outcome [6] was “inactive” and the outcome [7] was “inactive”. For the same compound, the Potency [8] was “inactive” and the outcome [9] was “inactive”.
In the case of `C=C(C)[C@H]1CC=C(C)CC1`, the Potency [1] is reported as “inactive”, the Potency [2] is reported as “inactive” and the Potency [3] is reported as “inactive”. For the same compound, the Potency [4] was “inactive”, the outcome [6] was “inactive” and the outcome [7] was “inactive”. The Potency [8] was “inactive” and the outcome [9] was “inactive”.
For `COCCOC(=O)CC#N`, the Potency [1] was “inactive”, the Potency [2] was “inactive” and the Potency [3] was “inactive”. For the same compound, the Potency [4] was “inactive”, the Potency [5] was “inactive” and the outcome [6] was “inactive”. For the same compound, the outcome [7] was “inactive”, the Potency [8] was “inactive” and the outcome [9] was “inactive”.
In the case of `CN1[C@@H]2CC[C@H]1CC(NC(=O)n1c(=O)[nH]c3ccccc31)C2` (some centres not stated), the Potency [1] is reported as “inactive”, the Potency [2] is reported as “inactive” and the Potency [3] is reported as “inactive”. The Potency [4] was “inactive”, the Potency [5] was “inactive” and the outcome [6] was “inactive”. The outcome [7] was “inactive” and the outcome [9] was “inactive”.
